This note sets out measurements from PubChem BioAssay.

Records with an inconclusive call do not appear. The source made the active and inactive calls. Unless noted, the limit is not given here; nearly all actives have AC50 up to about 26 µM.

The nature of the first assay: viability loss in pontine glioma line – cell-based, SU-DIPG-XXV, MIPE5.0, CellTiter-Glo, qHTS, dose response (AID 1347065).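 Also: cells exposed to compound for 48 hours before ATP readout.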 As to conditions: CellTiter-Glo ATP luminescence.
As to `COc1cc(OC)c(C(=O)CCCN2CCCC2)c(OC)c1`, the outcome was inactive.
The same measure, in the same setting: the value for `COc1ccc2nc(S(=O)Cc3ncc(C)c(OC)c3C)[nH]c2c1` (centres undefined) was “inactive”; that for `CC(C)[C@H](N)C(=O)OCCOCn1cnc2c(=O)[nH]c(N)nc21` was “inactive”.
Regarding `Cc1ccc(NC(=O)c2ccc(CN3CCN(C)CC3)cc2)cc1Nc1nccc(-c2cccnc2)n1`, the AC50 is 23.5 µM (active).
Take `C[N+]1(C)[C@@H]2CC(OC(=O)[C@H](CO)c3ccccc3)C[C@H]1[C@@H]1O[C@@H]12` (some centres undefined): the compound was called inactive.
Same read-out and setting: the value for `O=C(NCCO[N+](=O)[O-])c1cccnc1` was “inactive”; that for `Cn1c(NCCN(CCO)CCCc2ccc([N+](=O)[O-])cc2)cc(=O)n(C)c1=O` was “inactive”; that for `CCN1CCN(C(=O)N[C@@H](C(=O)N[C@@H]2C(=O)N3C(C(=O)O)=C(CSc4nnnn4C)CS[C@H]23)c2ccc(O)cc2)C(=O)C1=O` was “inactive”.
As for `CNNCc1ccc(C(=O)NC(C)C)cc1`, the outcome was inactive.
Turning to `O=C(O)/C=C/c1ccc(Cn2ccnc2)cc1`, the call was inactive.
For the compound `CCOC(=O)[C@H](CCc1ccccc1)N[C@@H](C)C(=O)N1CCC[C@H]1C(=O)O`, the call was inactive.
For the compound `O=NN(CCCl)C(=O)NC1CCCCC1`, the compound was classed as inactive.
Same read-out and setting: the value for `COc1ccc(C(=O)CC(=O)c2ccc(C(C)(C)C)cc2)cc1` was “inactive”; that for `NNc1nncc2ccccc12` was “inactive”.
On the same count and under the same terms, the value for `CN(CCOc1ccc(NS(C)(=O)=O)cc1)CCc1ccc(NS(C)(=O)=O)cc1` was “inactive”.
As to `O=NN(CCCl)C(=O)NCCCl`, the outcome was inactive.
Still for that read-out and setting: the value for `Cc1cn[nH]c1` was “inactive”.
With `COc1ccc2cc3[n+](cc2c1OC)CCc1cc2c(cc1-3)OCO2`, the AC50 is 18.6 µM (active).
On the same count and under the same terms, the value for `C#C[C@]1(O)CC[C@H]2[C@@H]3CCc4cc(O)ccc4[C@H]3CC[C@@]21C` was 13.2 µM (active).
Turning to `O=c1c(O)c(-c2ccc(O)c(O)c2)oc2cc(O)cc(O)c12`, the compound was called inactive.
Turning to `COC1=C(OC)C(=O)C(CCCCCCCCCCO)=C(C)C1=O`, the compound was called inactive.
Take `Cc1[nH]c(=O)c(C#N)cc1-c1ccncc1`: the outcome was inactive.
Same read-out and setting: the value for `COc1cc2c(N3CCN(C(=O)Nc4ccc(OC(C)C)cc4)CC3)ncnc2cc1OCCCN1CCCCC1` was “inactive”.
For the compound `Cc1ccsc1C(=CCCN1CCC[C@@H](C(=O)O)C1)c1sccc1C`, the call was inactive.
Turning to `Nc1nc(=S)c2[nH]cnc2[nH]1`, the concentration at half-maximal activity (AC50) is 1.48 µM (active).
In the case of `CCCN(CCC)C(=O)C(CCC(=O)O)NC(=O)c1ccccc1` (centres undefined), the compound was classed as inactive.
In the case of `CC(N)C12CC3CC(CC(C3)C1)C2` (centres undefined), the call was inactive.
Consider `Oc1ccc(OCc2ccccc2)cc1`, for which the result was inactive.
Regarding `COC(=O)Nc1nc2ccc(Sc3ccccc3)cc2[nH]1`, the concentration at half-maximal activity (AC50) is 0.742 µM (active).
`CC(=O)O[C@]1(C(C)=O)CC[C@H]2[C@@H]3C=C(Cl)C4=CC(=O)[C@@H]5C[C@@H]5[C@]4(C)[C@H]3CC[C@@]21C`: the half-maximal activity concentration (AC50) was 33.2 µM (active).
Consider `CO[C@@H]1[C@@H](OC(N)=O)[C@@H](O)[C@H](Oc2ccc3c(O)c(NC(=O)c4ccc(O)c(CC=C(C)C)c4)c(=O)oc3c2C)OC1(C)C`, for which the result was inactive.
Same read-out and setting: the value for `CCOc1cc(N)c(Cl)cc1C(=O)NCC1CN(Cc2ccc(F)cc2)CCO1` (centres undefined) was “inactive”.
Turning to `Nc1ncnc2c1ncn2[C@@H]1O[C@H](CO)[C@@H](O)[C@H]1O`, the outcome was inactive.
With `CCN(CC)CCOc1ccc(/C(=C(\Cl)c2ccccc2)c2ccccc2)cc1`, the AC50 was 13.2 µM (active).
As to `Cc1ccc(S(=O)(=O)NC(=O)NN2CC3CCCC3C2)cc1` (centres undefined), the result was inactive.
In the case of `CN(Cc1cc(Br)cc(Br)c1N)C1CCCCC1`, the AC50 was 16.6 µM (active).
For the compound `COC(=O)Nc1nc2ccc(C(=O)c3cccs3)cc2[nH]1`, the half-maximal activity concentration (AC50) is 0.118 µM (active).
In the case of `O=c1oc2c(O)c(O)cc3c(=O)oc4c(O)c(O)cc1c4c23`, the call was inactive.
In the case of `Cn1c(=O)c2c(ncn2C)n(C)c1=O`, the call was inactive.
With `CN(Cc1cnc2nc(N)nc(N)c2n1)c1ccc(C(=O)N[C@@H](CCC(=O)O)C(=O)O)cc1`, the half-maximal activity concentration (AC50) is 0.417 µM (active).

A short description of another assay: SU-DIPG-VI glioma cell viability, MIPE4.0 library, CellTiter-Glo luminescence, qHTS (AID 1347066; cut-off not given, nearly all actives have AC50 up to about 30 µM;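 also: cells exposed to compound for 48 hours before readout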). As to conditions: CellTiter-Glo ATP luminescence.
With `COc1cc(OC)c(C(=O)CCCN2CCCC2)c(OC)c1`, the outcome was inactive.
Take `COc1ccc2nc(S(=O)Cc3ncc(C)c(OC)c3C)[nH]c2c1` (centres undefined): the result was inactive.
As to `Cc1ccc(NC(=O)c2ccc(CN3CCN(C)CC3)cc2)cc1Nc1nccc(-c2cccnc2)n1`, the compound was classed as inactive.
For the compound `C[N+]1(C)[C@@H]2CC(OC(=O)[C@H](CO)c3ccccc3)C[C@H]1[C@@H]1O[C@@H]12` (some centres undefined), the compound was called inactive.
In the case of `O=C(NCCO[N+](=O)[O-])c1cccnc1`, the compound was called inactive.
In the case of `O=C(O)/C=C/c1ccc(Cn2ccnc2)cc1`, the result was inactive.
On to `CCOC(=O)[C@H](CCc1ccccc1)N[C@@H](C)C(=O)N1CCC[C@H]1C(=O)O`, for which the call was inactive.
`O=NN(CCCl)C(=O)NC1CCCCC1`: the result was inactive.
The same measure, in the same setting: the value for `NNc1nncc2ccccc12` was “inactive”; that for `CN(CCOc1ccc(NS(C)(=O)=O)cc1)CCc1ccc(NS(C)(=O)=O)cc1` was “inactive”.
For the compound `COc1ccc2cc3[n+](cc2c1OC)CCc1cc2c(cc1-3)OCO2`, the half-maximal activity concentration (AC50) is 23.5 µM (active).
For the compound `C#C[C@]1(O)CC[C@H]2[C@@H]3CCc4cc(O)ccc4[C@H]3CC[C@@]21C`, the call was inactive.
Turning to `COC1=C(OC)C(=O)C(CCCCCCCCCCO)=C(C)C1=O`, the AC50 was 23.5 µM (active).
Take `CC(N)C12CC3CC(CC(C3)C1)C2` (centres undefined): the outcome was inactive.
On to `Oc1ccc(OCc2ccccc2)cc1`, for which the result was inactive.
On to `COC(=O)Nc1nc2ccc(Sc3ccccc3)cc2[nH]1`, for which the compound was classed as inactive.
On to `CC(=O)O[C@]1(C(C)=O)CC[C@H]2[C@@H]3C=C(Cl)C4=CC(=O)[C@@H]5C[C@@H]5[C@]4(C)[C@H]3CC[C@@]21C`, for which the result was inactive.
`CO[C@@H]1[C@@H](OC(N)=O)[C@@H](O)[C@H](Oc2ccc3c(O)c(NC(=O)c4ccc(O)c(CC=C(C)C)c4)c(=O)oc3c2C)OC1(C)C`: the call was inactive.
Turning to `CCOc1cc(N)c(Cl)cc1C(=O)NCC1CN(Cc2ccc(F)cc2)CCO1` (centres undefined), the result was inactive.
In the case of `Nc1ncnc2c1ncn2[C@@H]1O[C@H](CO)[C@@H](O)[C@H]1O`, the outcome was inactive.
Turning to `CCN(CC)CCOc1ccc(/C(=C(\Cl)c2ccccc2)c2ccccc2)cc1`, the result was inactive.
With `COC(=O)Nc1nc2ccc(C(=O)c3cccs3)cc2[nH]1`, the AC50 was 3.72 µM (active).
Turning to `O=c1oc2c(O)c(O)cc3c(=O)oc4c(O)c(O)cc1c4c23`, the compound was classed as inactive.
As for `Cn1c(=O)c2c(ncn2C)n(C)c1=O`, the compound was classed as inactive.
